This is a sample that favours compounds with a hit; in the whole collection about 18% have one here.
VDR inh: blocks the human vitamin D receptor. P11473. VDR-SRC2-3 peptide fluorescence polarization, 2 h. Potency, µM, hits mostly inhibitors. 0.93% of 400,000 active. AID 504847
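FP read-out; VDR + SRC2-3 coactivator peptide; 23 nl compound by pintool; 2 h RT incubation; reagents held at 4 deg C, protected from light.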
KAT2A inh: GCN5L2 (KAT2A) acetyltransferase inhibition. Q92830. GCN5L2 HAT assay, ThioGlo1 CoA-SH fluorescence. Potency, µM (top dose mostly 58.9 µM), most hits filed as inhibitors. 0.21% of 390,000 active
Target sequence (Q92830 whole entry, looked up): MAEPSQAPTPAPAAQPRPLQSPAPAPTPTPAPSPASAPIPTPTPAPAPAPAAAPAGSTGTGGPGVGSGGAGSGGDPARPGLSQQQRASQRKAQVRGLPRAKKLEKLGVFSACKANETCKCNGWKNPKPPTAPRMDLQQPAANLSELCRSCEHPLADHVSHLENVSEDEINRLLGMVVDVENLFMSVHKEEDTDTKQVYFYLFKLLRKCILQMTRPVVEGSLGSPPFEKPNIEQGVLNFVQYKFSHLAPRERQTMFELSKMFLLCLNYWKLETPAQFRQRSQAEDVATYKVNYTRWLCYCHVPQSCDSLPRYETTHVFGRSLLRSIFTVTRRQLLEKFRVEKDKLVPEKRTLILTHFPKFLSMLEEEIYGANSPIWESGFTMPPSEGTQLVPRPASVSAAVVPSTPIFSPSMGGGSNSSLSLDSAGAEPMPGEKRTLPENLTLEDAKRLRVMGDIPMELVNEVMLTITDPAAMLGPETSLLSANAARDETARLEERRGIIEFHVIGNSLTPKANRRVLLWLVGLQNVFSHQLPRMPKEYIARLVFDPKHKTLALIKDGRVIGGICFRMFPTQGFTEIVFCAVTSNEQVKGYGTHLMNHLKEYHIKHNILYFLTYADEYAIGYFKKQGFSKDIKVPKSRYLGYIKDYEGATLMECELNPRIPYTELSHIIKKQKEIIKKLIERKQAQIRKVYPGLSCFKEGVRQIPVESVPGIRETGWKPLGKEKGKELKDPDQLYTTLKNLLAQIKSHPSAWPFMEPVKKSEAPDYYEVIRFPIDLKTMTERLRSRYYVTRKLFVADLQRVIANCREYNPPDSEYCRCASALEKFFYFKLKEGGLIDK
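GCN5L2 (20 nM) in 50mM HEPES pH 7.5, 0.1mM EDTA, 0.01% Tween-20 preincubated 15 min with compounds at room temperature. Reaction started with H3(1-25) 75uM, acetyl-CoA 70uM, ThioGlo1 50uM; CoA-thiol fluorescence (Ex340/Em540) read at 0 and 20 min.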
TDP1 cell CPT: DT40-hTDP1 cell growth loss with CPT; chicken DT40 Tdp1-/-;hTDP1 cells + 20 nM CPT, ATP luminescence, 48 h; Potency, µM (titrated, usually from 46.2 µM), actives largely listed as inhibitors; 12% of 420,000 active; AID 686979; note: nearly all actives have a fitted effect of over 55% in size
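Chicken DT40 Tdp1-/- cells complemented with human TDP1, 400 cells/well, exposed to compounds plus 20 nM camptothecin for at least 48 h at 37 C; viability read as ATP content by CellTiter-Glo luminescence.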
PLK1 PBD block: blocks phosphopeptide binding to human PLK1 polo-box domain. P53350. 2.8% of 360,000 active. AID 720504. Plk1 PBD binding of FITC phosphopeptide, fluorescence polarization. Potency, µM, hits mostly inhibitors; note: series mostly up to about 57 µM; nearly all actives have a fitted effect of over 65% in size
TDP1 cell noCPT: qHTS for Inhibitors of human tyrosyl-DNA phosphodiesterase 1 (TDP1): qHTS in cells in absence of CPT. DT40 Tdp1-/- hTDP1 cells, no CPT, ATP luminescence, 48 h. Potency, µM (doses to about 46.2 µM), most hits filed as inhibitors. 15% of 420,000 active. AID 686978, 2013; note: nearly all actives have a fitted effect of over 55% in size
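Stably hTDP1-transfected Tdp1-null chicken DT40 cells were treated with library compounds minus camptothecin and grown for at least 48 hr at 37 °C, after which cellular ATP was quantified by luminescence.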
TDP1 block: inhibitors of human tyrosyl-DNA phosphodiesterase TDP1; Q9NUW8; recombinant TDP1, AlphaScreen DNA substrate cleavage; Potency, µM (titrated, usually from 130 µM), most hits filed as inhibitors; 0.28% of 350,000 active; AID 485290; note: nearly all actives have a fitted effect of over 40% in size
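Steps: enzyme plus compound, 15 min RT; add biotin/phosphotyrosine-FITC oligonucleotide (15 nM final), react 5 min; add donor/acceptor beads (10 ug/ml final), 10 min; read AlphaScreen. Tdp1 at 1 nM final.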
USP1 UbRho: validation of human USP1/UAF1 inhibitors; shares compounds with VDR inh; Potency, µM (highest dose often 56.8 µM), most hits filed as inhibitors; Ub-Rhodamine cleavage, fluorescence kinetic read; 50% of 50 active
VDR confirm: inhibits human vitamin D receptor, primary hit validation; shares compounds with VDR inh; 89% of 840 active; AID 602199; VDR-coactivator inhibition assay, qHTS confirmation; Potency, µM, hits mostly inhibitors
VDR FP: blocks human VDR-coactivator binding in fluorescein assay; shares compounds with VDR inh; VDR-coactivator binding, fluorescein fluorescence polarization; Potency, µM (highest dose often 57.1 µM), usual class: inhibitors; 48% of 840 active; AID 602200
VDR bla: VDR (human) inhibition, cell-based beta-lactamase validation. shares compounds with VDR inh. VDR beta-lactamase reporter cells, FRET ratio; cells co-treated with VDR agonist LG190178. Potency, µM (top dose mostly 46.1 µM), actives largely listed as inhibitors. 23% of 840 active. AID 602202
VDR viability: counter-screen for vitamin D receptor inhibitors: cytotoxicity; 18% of 840 active; AID 602204; cytotoxicity counter-screen, cell viability, qHTS; shares compounds with VDR inh; Potency, µM (titrated, usually from 48.3 µM), most hits filed as cytotoxic; note: nearly all actives have a fitted effect of over 75% in size
Numbers stand for hits; - = inactive; ? = inconclusive; . = no result shown. Calls come from the whole dose curve; as a rule, active = well fitted curve in the direction sought with a large enough effect; inconclusive = small, poorly fitted or top-dose-only effect, or another doubt; inactive = no such curve, though single readings can be large; an effect the other way counts as inactive or inconclusive.

SMILES | VDR inh | KAT2A inh | TDP1 cell CPT | PLK1 PBD block | TDP1 cell noCPT | TDP1 block | VDR confirm | VDR FP | VDR bla | VDR viability | others
Cc1ccccc1CN(c1ccc(C(=O)N/N=C/c2ccc(OCC(N)=O)cc2)cc1)S(C)(=O)=O | - | - | - | - | - | - | . | . | . | .
COc1ccc(S(=O)(=O)NC(C)c2ccc3c(c2)OCCO3)cc1 (stereo unspecified) | . | . | - | - | - | . | . | . | . | .
CCC(C)NC(=O)CSc1c2c(nc3cc(Cl)ccc13)CCCC2 (stereo unspecified) | - | - | ? | . | ? | - | . | . | . | .
O=C(/C=C\c1ccccc1OC(=O)c1ccccc1F)c1cc2ccccc2o1 | 14µM | - | 8.2µM | - | 15µM | - | ? | 3.5µM | ? | ?
COc1cccc(C2=Nn3c(nnc3-c3ccc(OC)c(OC)c3)SC2)c1 | . | . | . | . | . | - | . | . | . | .
Cc1nnc(NC(=O)c2nc(S(=O)(=O)Cc3ccccc3)ncc2Cl)s1 | ? | - | 9.2µM | - | 12µM | - | 16 | 13µM | 2.3µM | 4.2µM
Cc1ccc(NC(=O)c2nc(S(=O)(=O)Cc3ccccc3)ncc2Cl)cc1 | 25µM | - | 1.5µM | ? | 0.92µM | - | 19 | ? | ? | ?
COc1ccc(Oc2ncc3nc(CCc4ccccc4)c(=O)n(C4CC4)c3n2)cc1 | - | - | ? | . | ? | . | . | . | . | .
Cc1sc(C(C2C(=O)CC(C)(C)CC2=O)C2C(=O)CC(C)(C)CC2=O)cc1[N+](=O)[O-] | ? | - | ? | 4.7µM | 23µM | - | 6.3 | 4µM | - | -
Cc1ccc2c(c1)C(=O)C(=O)N2Cc1ccc(Br)cc1 | 22µM | - | 0.92µM | ? | 0.65µM | - | 8.4 | ? | - | ?
COc1ccc(Br)cc1C1NC(c2ccc3c(c2)OCO3)=CC(c2cc(Cl)ccc2O)N1 (stereo unspecified) | 50µM | . | . | . | . | - | ? | ? | ? | -
O=C(Nc1sc2c(c1C(=O)O)CCCC2)c1ccc(F)cc1 | - | - | - | - | - | . | . | . | . | .
CCOc1ccc(C(=O)CC(C(=O)O)N2CCCCC2)cc1 (stereo unspecified) | 40µM | - | 13µM | ? | ? | - | 24 | ? | - | -
COC1=C(OC)C(=O)c2ccccc2C1=O | 35µM | - | 7.9µM | . | 8.9µM | . | . | . | . | . | USP1 UbRho=30µM
CCCCCC(C)NC(=O)c1cc(S(=O)(=O)N2CCCCC2)ccc1N1CCOCC1 (stereo unspecified) | - | - | ? | - | ? | - | . | . | . | .
COc1ccc(NC(=O)/C(Cl)=C(/Cl)S(=O)(=O)Cc2ccc(C)cc2)cn1 | 16µM | - | 0.52µM | 21µM | 0.82µM | - | 19 | 13µM | 5.8µM | 21µM
O=C(Nc1ccc(F)cc1)C(c1ccccc1)N1CCN(c2ccncc2)CC1 (stereo unspecified) | . | . | - | - | ? | . | . | . | . | .
C/C(=C\c1ccc(C(=O)O)cc1)c1ccc2c(c1)C(C)(C)CCC2(C)C | - | - | - | 27µM | ? | - | . | . | . | . | USP1 UbRho=?
CCC(=O)OCCNc1cc(Sc2nc3ccccc3s2)c2nonc2c1[N+](=O)[O-] | 8.9µM | - | 1.6µM | 1.9µM | 2.1µM | - | 6.7 | 3.2µM | 16µM | ?
COc1ccc(/C=C2\N=C(C)OC2=O)cc1[N+](=O)[O-] | 79µM | - | ? | ? | ? | - | 11 | ? | - | -
Cc1ccccc1N1C(=O)c2sc3nc4c(c(=O)n3c2C1=O)CCC4 | ? | - | 5.8µM | 8.4µM | 18µM | - | 20 | 25µM | ? | -
COc1cccc(C(=O)/C=C/c2ccc(OCC#N)c(OC)c2)c1 | 50µM | - | 21µM | - | 13µM | - | 27 | 14µM | ? | ?
CN1CCN(C(=O)C2=C[C@H](c3ccc4c(c3)OCO4)C[C@H](OCCCCO)O2)CC1 | - | . | - | ? | - | . | . | . | . | .
Cc1nc2ccc(N=NN(C)C)cc2[nH]1 | 50µM | ? | - | - | - | . | 21 | ? | - | ?
Oc1c(Cl)cc(Cl)cc1C=Nc1cc(C(F)(F)F)ccc1N1CCc2ccccc2C1 | - | - | ? | - | ? | - | . | . | . | .
SMILES | VDR inh | KAT2A inh | TDP1 cell CPT | PLK1 PBD block | TDP1 cell noCPT | TDP1 block | VDR confirm | VDR FP | VDR bla | VDR viability | others
O=C(CN1CCCCC1)c1c[nH]c2ccccc12 | - | - | - | - | - | . | . | . | . | .
CC(C)N1CCN(Cc2cn[nH]c2C2CCCCC2)CC1CCO (stereo unspecified) | - | - | - | - | - | - | . | . | . | .
CS(=O)(=O)c1ccc(C(=O)OCc2nnc(-c3ccc(Cl)cc3)o2)cc1[N+](=O)[O-] | 25µM | - | 3.3µM | - | 4.6µM | - | 5.6 | 2.2µM | 15µM | ?
O=C(NC1CC1)c1sc2ccccc2c1Cl | - | - | - | - | - | . | . | . | . | .
CC1(C)CC(=O)C(C(C2=C(O)CC(C)(C)CC2=O)c2ccc(O)c([N+](=O)[O-])c2)=C(O)C1 | 79µM | - | - | 4.7µM | - | - | 9.5 | ? | - | -
S=C(N/N=C/c1ccco1)NC1CC2CCC1C2 (stereo unspecified) | - | - | ? | - | ? | . | . | . | . | .
Cc1ccc2c(SCC(=O)NCc3ccco3)nc(-c3ccc(F)cc3)nc2c1 | - | - | ? | - | - | - | . | . | . | .
COc1ccc(C2Nc3ccccc3C(=O)N2C2CCCC2)cc1COc1ccc(NC(C)=O)cc1 (stereo unspecified) | . | . | . | . | . | - | . | . | . | .
CC(C)(C)NC(=S)N1CCC(C(=O)c2ccc(Cl)cc2)CC1 | - | - | - | - | - | . | . | . | . | .
O=C(OCC1CO1)C1CCCCC1C(=O)OCC1CO1 (stereo unspecified) | . | . | . | . | . | - | . | . | . | .
CC(=O)c1ccc(S(=O)(=O)NC2CC(=O)N(c3cccc(F)c3)C2)cc1 (stereo unspecified) | - | - | ? | - | - | . | . | . | . | .
CN(C)CC[C@@](O)(c1ccccc1)c1ccccc1Cl | - | - | . | . | . | . | . | . | . | .
COc1ccc(C2c3[nH]c4ccccc4c3CCN2C(=O)c2cn3ccccc3n2)c(F)c1 (stereo unspecified) | - | - | - | - | ? | - | . | . | . | .
Oc1ccc(NCc2ccccc2OCc2ccccc2)cc1 | 50µM | - | 18µM | - | 23µM | - | 14 | 14µM | - | ?

Screening data as filed in PubChem.
